APE1 inh-1 – blocks human APE1 abasic DNA cleavage; P27695; recombinant APE1, TAMRA/BHQ-2 abasic DNA cleavage fluorescence; Potency, µM (highest dose often 65.8 µM), actives largely listed as inhibitors; hit rate 0.35% among 350,000; AID 2517; also: nearly all actives have a fitted effect of over 55% in size
Target sequence (P27695 whole entry, looked up): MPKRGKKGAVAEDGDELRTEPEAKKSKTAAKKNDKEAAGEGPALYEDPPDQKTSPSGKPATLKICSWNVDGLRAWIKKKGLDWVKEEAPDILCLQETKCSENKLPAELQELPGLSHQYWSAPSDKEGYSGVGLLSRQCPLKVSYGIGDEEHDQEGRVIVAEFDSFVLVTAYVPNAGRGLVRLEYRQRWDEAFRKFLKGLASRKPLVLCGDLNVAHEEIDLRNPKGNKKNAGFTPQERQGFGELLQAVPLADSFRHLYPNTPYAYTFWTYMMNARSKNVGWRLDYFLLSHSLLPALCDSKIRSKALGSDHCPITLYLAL
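Substrate: short duplex with […] THF abasic site, 5'-TAMRA and 3'-BHQ-2, 50 nM final. APE1 at 0.75 nM, preincubated 15 min RT with compound. Fluorescence increase from first to third read measured activity.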
TDP1 inh – inhibitors of human tyrosyl-DNA phosphodiesterase TDP1; Q9NUW8; recombinant TDP1, AlphaScreen DNA substrate cleavage; Potency, µM (titrated, usually from 130 µM), hits mostly inhibitors; hit rate 0.28% among 350,000; also: nearly all actives have a fitted effect of over 40% in size
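Compounds were preincubated with Tdp1 (1 nM final) for 15 min at room temperature before substrate (15 nM final) started a 5 min reaction; beads (10 ug/ml final) were then added for 10 min before AlphaScreen detection.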
FEN1 inh-1 – human FEN1 inhibition | Potency, µM (series often up to 114 µM), most hits filed as inhibitors | Recombinant FEN1 flap cleavage, fluorescence, 15 min | hit rate 0.35% among 390,000 | P39748 | AID 588795; also: nearly all actives have a fitted effect of over 65% in size
Target sequence (P39748 whole entry, looked up): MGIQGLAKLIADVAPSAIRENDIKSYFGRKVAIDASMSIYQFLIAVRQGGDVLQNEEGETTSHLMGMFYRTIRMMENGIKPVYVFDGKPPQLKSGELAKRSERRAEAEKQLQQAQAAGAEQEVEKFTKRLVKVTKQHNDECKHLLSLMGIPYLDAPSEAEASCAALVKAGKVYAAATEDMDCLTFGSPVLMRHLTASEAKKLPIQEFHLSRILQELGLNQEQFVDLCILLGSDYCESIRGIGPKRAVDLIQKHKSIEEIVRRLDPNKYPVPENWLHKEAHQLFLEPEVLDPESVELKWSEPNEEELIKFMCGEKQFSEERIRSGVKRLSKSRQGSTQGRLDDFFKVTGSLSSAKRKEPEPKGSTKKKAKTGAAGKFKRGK
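Reaction started by adding substrate (50 nM final) to 10 nM enzyme after 15 min room-temperature compound preincubation. Reads at 0 and 15 min, with data normalized and fitted to a four-parameter Hill equation.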
RECQ1 inh-1 – inhibitors of human RECQ1 DNA helicase; Potency, µM (top dose mostly 57.3 µM), usual class: inhibitors; RECQ1 DNA unwinding, red fluorescence kinetic read; AID 2549; hit rate 0.54% among 240,000; P46063; also: nearly all actives have a fitted effect of over 30% in size
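50 nM RECQ1T1 preincubated 15 min with compound in Tris pH 8.0 buffer with MgCl2, DTT, Tween-20 and 2.5 ug/ml poly(dI-dC); started with 200 nM TAMRA/BHQ-2 forked duplex and 2 mM ATP. Unwinding read as fluorescence (525/598 nm), two reads 2 h apart.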
BLM inh-1 – blocks DNA unwinding by human BLM helicase; hit rate 0.2% among 350,000; AID 2528; recombinant BLM DNA unwinding, fluorescence dequenching; Potency, µM (titrated, usually from 56.1 µM), usual class: inhibitors; also: nearly all actives have a fitted effect of over 35% in size
APE1 dye cs – displaces fluorescent dye from DNA, flagging APE1 artifacts. hit rate 7% among 480. shares compounds with APE1 inh-1. DNA fluorescent dye displacement counterscreen, fluorescence. Potency, µM (series often up to 28.5 µM), actives largely listed as inhibitors;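 also: loss of thiazole orange fluorescence as the dye is displaced from duplex DNA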
Endo IV inh – Endo IV (E. coli) inhibition counter-screen. shares compounds with APE1 inh-1. E. coli Endo IV, fluorogenic AP-site DNA cleavage. Potency, µM (highest dose often 27.1 µM), most hits filed as inhibitors. hit rate 4% among 560
APE1 inh-2 – confirmation of inhibitors of human APE1 endonuclease. shares compounds with APE1 inh-1. purified APE1, fluorogenic abasic-site DNA cleavage. Potency, µM (doses to about 57.1 µM), hits mostly inhibitors. hit rate 44% among 750. AID 2572; also: nearly all actives have a fitted effect of over 30% in size
APE1 FP inh – APE1 (human) DNA binding inhibition, fluorescence polarization. shares compounds with APE1 inh-1. APE1 binding to TAMRA-labelled double-stranded DNA, fluorescence polarization displacement. Potency, µM (doses to about 28.5 µM), actives largely listed as inhibitors. hit rate 7% among 480
BLM inh-2 – BLM (human) helicase inhibition, confirmation | shares compounds with BLM inh-1 | BLM DNA unwinding, fluorescence quenching, biochemical | Potency, µM, actives largely listed as inhibitors | hit rate 40% among 220;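 also: strand separation dequenches TAMRA so unwinding raises red fluorescence; series mostly up to about 69 µM; nearly all actives have a fitted effect of over 45% in size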
RECQ1 conf – confirmation of human RECQ1 helicase inhibitors; shares compounds with RECQ1 inh-1; RECQ1 helicase DNA unwinding, fluorescence; Potency, µM (titrated, usually from 229 µM), usual class: inhibitors; hit rate 28% among 610; also: nearly all actives have a fitted effect of over 45% in size
RECQ1 ADP FP – displaces ADP in a fluorescence polarization counter-screen for RECQ1 hits; Potency, µM (highest dose often 228 µM), most hits filed as inhibitors; AID 2711; ADP fluorescence polarization displacement counterscreen; shares compounds with RECQ1 inh-1; hit rate 27% among 530; also: nearly all actives have a fitted effect of over 45% in size
RECQ1 inh-2 – blocks human RECQ1 DNA unwinding | shares compounds with RECQ1 inh-1 | recombinant RECQ1 DNA unwinding, red fluorescence | Potency, µM (top dose mostly 119 µM), most hits filed as inhibitors | hit rate 15% among 1,100 | AID 504841; also: nearly all actives have a fitted effect of over 50% in size
FEN1 inh-2 – FEN1 inhibition, cherry-pick retest | shares compounds with FEN1 inh-1 | FEN1 flap cleavage, TAMRA/BHQ2 fluorogenic DNA substrate | Potency, µM, usual class: inhibitors | hit rate 79% among 880 | AID 720498; also: nearly all actives have a fitted effect of over 60% in size
Of the large screens only hits and unclear results are named; the others gave an inactive call (follow-up assays come after a bar, where shown). Shown are actives, neighbours in structure and some others; about 0.92% of the full set was active somewhere. Calls follow the shape of the dose curve; as a rule, active = well fitted curve in the direction sought with a large enough effect; inconclusive = small, poorly fitted or top-dose-only effect, or another doubt; inactive = no such curve, though single readings can be large; an effect the other way counts as inactive or inconclusive.

CO[C@H]1OC2O[C@@]3(C)CC[C@H]4[C@H](C)CC[C@@H]([C@H]1C)[C@@]24OO3 (some centres not stated)	none (no result: APE1 inh-1, FEN1 inh-1, RECQ1 inh-1)
COc1ccc2c(C)cc(SCC(=O)Nc3nsc(-c4ccccc4C)n3)nc2c1	none (no result: APE1 inh-1, RECQ1 inh-1)
O=C(CCCN1C(=O)/C(=C\c2ccco2)SC1=S)Nc1ccc2ccccc2c1	none
Cc1ccc(-c2cc(-c3ccco3)c(C#N)c(=O)[nH]2)cc1	APE1 inh-1 35µM, FEN1 inh-1 inconclusive, RECQ1 inh-1 inconclusive, BLM inh-1 25µM (no result: TDP1 inh) | APE1 dye cs inactive | Endo IV inh inactive | APE1 inh-2 inconclusive | APE1 FP inh inconclusive | FEN1 inh-2 67
CCN(CCCNC(=O)c1cc2c(Cl)nc3ccccc3c2s1)Cc1ccccc1	FEN1 inh-1 inconclusive (no result: APE1 inh-1, RECQ1 inh-1)
O=C(O)CN1C(=O)/C(=C/C=C/c2ccccc2)SC1=S	none
COCCn1c(=NC(=O)c2ccc3c(c2)OCCO3)sc2cc(S(N)(=O)=O)ccc21	none | FEN1 inh-2 inconclusive
Cc1ccc(S(=O)(=O)c2c(Nc3ccccc3)sc(C(=O)c3ccc4c(c3)OCO4)c2N)cc1	none (no result: APE1 inh-1, RECQ1 inh-1)
NC(=O)c1sc2nc3c(c(-c4ccco4)c2c1N)CCC3	none
O=C1CC(=O)N(Cc2ccco2)C(=O)N1	APE1 inh-1 10µM, TDP1 inh 10µM, FEN1 inh-1 28µM, RECQ1 inh-1 inconclusive | APE1 dye cs inactive | Endo IV inh inactive | APE1 inh-2 5.6µM | APE1 FP inh inactive | RECQ1 inh-2 inconclusive | FEN1 inh-2 24
O=C(O)c1cccc(-n2cccc2/C=C/[N+](=O)[O-])c1	APE1 inh-1 4µM, FEN1 inh-1 inconclusive, RECQ1 inh-1 inconclusive (no result: TDP1 inh) | APE1 dye cs inactive | Endo IV inh inactive | APE1 inh-2 4.5µM | APE1 FP inh inconclusive | FEN1 inh-2 43
Cc1nc(S/C(=C\c2ccc(-c3ccc(C(=O)O)c(Cl)c3)o2)C(=O)O)n[nH]1	APE1 inh-1 22µM, TDP1 inh 3.2µM, FEN1 inh-1 inconclusive, RECQ1 inh-1 inconclusive | APE1 inh-2 40µM | RECQ1 inh-2 45µM | FEN1 inh-2 43
Cc1ccc(S/C(=N/S(=O)(=O)c2ccc(Cl)cc2)c2ccccc2)cc1	none (no result: APE1 inh-1, RECQ1 inh-1, BLM inh-1)
O=C(O)c1ccc(-n2cccc2/C=C2/NC(=O)N(c3cccc(Cl)c3)C2=O)cc1	APE1 inh-1 2.8µM, TDP1 inh 1.6µM, FEN1 inh-1 40µM, RECQ1 inh-1 22µM | APE1 dye cs inconclusive | Endo IV inh inactive | APE1 inh-2 13µM | APE1 FP inh 11µM | FEN1 inh-2 67
CCn1c(=N)n(CCOc2ccc(Br)cc2)c2ccccc21	none (no result: APE1 inh-1, RECQ1 inh-1)
CCOc1ccc(CNC(=O)C2CCN(c3nnc(C)c4c(C)n(-c5ccc(C)cc5)nc34)CC2)cc1	TDP1 inh inconclusive, FEN1 inh-1 inconclusive (no result: RECQ1 inh-1) | FEN1 inh-2 inconclusive
O=C(CSc1ccccn1)Nc1ccc2ccccc2c1	APE1 inh-1 inconclusive (no result: FEN1 inh-1)
O=C(O)CSc1cc(C(=O)c2ccccc2O)cn2c(=O)c3c4c(sc3nc12)CCCC4	APE1 inh-1 inconclusive, FEN1 inh-1 inconclusive, BLM inh-1 25µM (no result: TDP1 inh) | APE1 dye cs inactive | Endo IV inh inconclusive | APE1 inh-2 4µM | APE1 FP inh inconclusive | BLM inh-2 32µM | FEN1 inh-2 48
O=c1c2cc(O)c(O)cc2oc2cc(O)c(C3OC(CO)C(O)C(O)C3O)c(O)c12 (configuration not stated)	APE1 inh-1 2.4µM | APE1 dye cs inactive | Endo IV inh inactive | APE1 inh-2 7.1µM | APE1 FP inh inactive | FEN1 inh-2 inconclusive
Cc1cc[n+](-c2[nH]c(=O)sc2/C=N/N=C(\[O-])c2ccccc2)cc1	TDP1 inh 40µM | APE1 inh-2 40µM | FEN1 inh-2 67
O=C(CSc1nnc(-c2cccc(S(=O)(=O)N3CCCC3)c2)n1-c1ccccc1)Nc1ccc(C(=O)O)cc1	TDP1 inh 79µM, FEN1 inh-1 inconclusive, BLM inh-1 inconclusive | APE1 inh-2 inconclusive | FEN1 inh-2 76
O=C1CCCC(O)=C1N=Nc1ccc(C(=O)O)cc1	APE1 inh-1 8.9µM, TDP1 inh 2.2µM, FEN1 inh-1 45µM, RECQ1 inh-1 inconclusive | APE1 dye cs inconclusive | Endo IV inh inactive | APE1 inh-2 10µM | APE1 FP inh inactive | FEN1 inh-2 inconclusive
Cc1ccc(C)c(CSc2nc3ccncc3n2CC(=O)Nc2ccc(N(C)C)cc2)c1	none (no result: APE1 inh-1, RECQ1 inh-1)
CC(C(=O)O)N1C(=O)/C(=C/C=C/c2ccco2)SC1=S (configuration not stated)	APE1 inh-1 2.8µM, TDP1 inh inconclusive, FEN1 inh-1 7.9µM, RECQ1 inh-1 6.3µM, BLM inh-1 inconclusive | APE1 dye cs inactive | Endo IV inh inactive | APE1 inh-2 0.89µM | APE1 FP inh 13µM | FEN1 inh-2 15
O=C1/C(=C/C=C/c2ccco2)SC(=S)N1NS(=O)(=O)c1ccccc1	APE1 inh-1 2.5µM, FEN1 inh-1 4µM, RECQ1 inh-1 3.5µM, BLM inh-1 inconclusive (no result: TDP1 inh) | APE1 dye cs inactive | Endo IV inh inactive | APE1 inh-2 3.5µM | APE1 FP inh inconclusive | FEN1 inh-2 17
O=C(COc1ccccc1C(=O)N/N=C\c1ccc(O)c(O)c1)N/N=C/c1ccc(O)c(O)c1	APE1 inh-1 2.8µM, FEN1 inh-1 1.6µM, RECQ1 inh-1 1µM, BLM inh-1 2µM | APE1 dye cs 6.3µM | Endo IV inh inactive | APE1 inh-2 2µM | APE1 FP inh inconclusive | RECQ1 conf 2.2µM | RECQ1 ADP FP inactive | FEN1 inh-2 17

Screening data: PubChem BioAssay, National Center for Advancing Translational Sciences (NCATS)
